# CYP2C9 inhib = inhibitors of human CYP2C9 | P11712 | CYP2C9 Supersomes, luciferin-H conversion, luminescence | inhibition, % at 5 µM | 20% of 96,000 active | AID 777;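 active = blocking of liver enzyme CYP2C9 beyond about 50% at 5 µM, limit read from the data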
# PostGolgi yeast = growth inhibition of a yeast mutant, post-Golgi transport screen. 0.9% of 98,000 active. inhibition, % at 10 µM. post-Golgi transport phenotypic cell assay;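 note: yeast cells grown in 1536-well plates; yeast grown about 18 h at 30C before absorbance read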
# PostGolgi ctrl = yeast control strain growth, post-Golgi counter-screen; efflux-deficient yeast background strain, growth absorbance A615, 16 h; inhibition, % at 10 µM; 5% of 98,000 active; AID 738
# CYP2C19 act = activators of human cytochrome P450 2C19 | P33261 | recombinant CYP2C19, luciferin-H EGE luminescence; active compounds read high; 0 = fully inhibited enzyme, 1 = untreated enzyme | activation factor at 5 µM | 96,000 tested, under 10 active;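 active = activation factor of at least 2 at 5 µM in the primary screen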;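 note: 0 = wells with 2.5 mM tranylcypromine and 1 = vehicle-only wells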
# Target sequence (P33261 whole entry, looked up): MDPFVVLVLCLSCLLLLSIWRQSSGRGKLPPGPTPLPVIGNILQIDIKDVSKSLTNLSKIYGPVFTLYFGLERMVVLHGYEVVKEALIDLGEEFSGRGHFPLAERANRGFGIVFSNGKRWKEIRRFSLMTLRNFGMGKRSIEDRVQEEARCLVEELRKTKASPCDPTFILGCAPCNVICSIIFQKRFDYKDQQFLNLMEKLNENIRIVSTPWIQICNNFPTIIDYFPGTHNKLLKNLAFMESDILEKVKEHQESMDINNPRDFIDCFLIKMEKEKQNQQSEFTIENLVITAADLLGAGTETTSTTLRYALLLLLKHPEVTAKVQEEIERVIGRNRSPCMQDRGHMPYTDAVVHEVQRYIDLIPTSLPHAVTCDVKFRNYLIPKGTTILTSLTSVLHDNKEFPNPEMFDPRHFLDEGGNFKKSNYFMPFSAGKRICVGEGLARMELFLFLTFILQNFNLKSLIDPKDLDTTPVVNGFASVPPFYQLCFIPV
# CYP2C9 act = activators of human CYP2C9; 1.4% of 96,000 active; activation factor at 5 µM; recombinant CYP2C9, luciferin-H conversion, luminescence; active compounds read high; factor 1 = untreated enzyme, 0 = blocked; AID 1024;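 active = activation factor of 2 or more for CYP2C9 at a 5 µM dose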;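 note: 0 = sulfaphenazole-blocked wells and 1 = vehicle-only wells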
# CYP2C19 inh = blocks human cytochrome P450 2C19 | 21% of 96,000 active | CYP2C19 Supersomes, luciferin-H EGE luminescence, 30 min | P33261 | inhibition, % at 5 µM | AID 778;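 active = CYP2C19 inhibition above a set limit at 5 µM in the primary screen, cut at about 50% in these data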;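 note: plate controls were negative control wells for no effect and 2.5 mM tranylcypromine positive control for full effect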
# * hit, by the source's call; . = not tested or not shown. Most compounds without a hit are left out; they make up all but 32% or so of the library. Cut-off read from the data, not from the text of the source, unless noted: active = inhibition above about 30%; inactive = the rest.
SMILES,CYP2C9 inhib,PostGolgi yeast,PostGolgi ctrl,CYP2C19 act,CYP2C9 act,CYP2C19 inh
COc1ccc2cc(CCNC(=O)c3ccc4c(c3)OCO4)c(=O)[nH]c2c1,81.5*,-3.6,30.3*,0.6,0.2,37.2
CCOc1ccc(-n2nnc3c(=O)n(C/C=C/c4ccccc4)cnc32)cc1,20.7,-1.0,-0.3,1,0.8,-4.2
Cc1nc(C)c(C(=O)NCc2ccccc2Cl)o1,-4.6,3.9,6.8,1,1,1.0
CCOc1cc2c(cc1C(C)(C)C)NC(=O)CS2,-10.1,2.4,34.6*,1,1.1,-0.6
Cc1ccc(CSc2nnc3nc(C)cc(C)n23)cc1,-32.5,-2.6,6.4,1.1,1.3,-6.5
Cc1cc(N2CCCC2)c(C)cc1C=O,61.9*,0.0,0.5,0.7,0.4,27.7
CCOc1ccc(N(CC(=O)NCCSc2ccccn2)S(C)(=O)=O)cc1,33.0,5.2,4.1,0.8,0.7,22.6
C=CCn1c(C)cc(C(=O)CSc2nc3ccccc3[nH]2)c1C,67.7*,-6.8,9.6,0.4,0.3,61.5*
O=C(Oc1ccc(Br)cc1)c1cncc(Br)c1,4.2,26.1,23.4,1,1,3.1
CCN(CC)S(=O)(=O)c1ccc(N2CCCCC2)c(C(=O)Nc2ccccc2N2CCOCC2)c1,36.5,10.6,13.8,0.4,0.6,59.2*
O=C(CSc1ncccn1)Nc1ccc(S(=O)(=O)N2CCCCC2)cc1,24.0,-6.7,7.2,0.9,0.8,5.0
CCOC(=O)CSc1nnc(CSc2nc3ccccc3s2)n1C,2.1,-4.7,8.7,0.6,1,44.3
Oc1ccc(Br)cc1-c1cc(-c2ccccc2F)[nH]n1,29.4,2.3,18.6,0.8,0.7,16.2
COc1cc(/C=C/c2cc(OC(C)=O)c3ccccc3n2)c(OC(C)=O)c([N+](=O)[O-])c1,79.3*,-4.6,-2.9,0.2,0.2,75.4*
COc1ccc(-c2cc(-c3ccccc3O)[nH]n2)cc1,47.1,-5.4,11.2,0.7,0.5,27.0
O=C(Nc1ccc2c(c1)OCO2)N1CCN(c2ccccc2Cl)CC1,12.7,-9.3,2.2,0.8,0.9,23.7
COC(=O)c1sccc1NC(=O)CSc1nnnn1-c1ccccc1C,-45.9,0.0,14.3,1.1,1.5,-9.6
O=C1C=C(NCc2ccc(Cl)cc2Cl)C2(CCCCC2)O1,13.1,-5.4,19.4,0.5,0.9,49.3
COc1ccc(Cn2nnnc2C(c2cc3cc(C)ccc3[nH]c2=O)N2CCOCC2)cc1 (stereo not given),4.7,13.4,44.0*,1.1,1,-5.8
COc1ccc(CCN2C(=O)c3[nH]nc(-c4ccccc4O)c3C2c2cccc(O)c2)cc1OC (stereo not given),98.1*,6.8,5.9,0.1,0,92.8*
O=C(NC1CCCCC1)c1ccc(S(=O)(=O)NCc2ccco2)cc1,26.9,-1.4,5.2,0.9,0.7,8.8
CN(C)c1ccc(N2CN=C3SCC(=O)N3C2)cc1,9.5,14.1,19.8,0.9,0.9,13.2
CCOc1cccc(C(=O)Nc2cccc(-c3nnc(-c4ccccc4)o3)c2)c1,41.5,-5.0,3.7,0.6,0.6,35.1
Cc1occc(=O)c1OC(=O)Nc1ccccc1,-13.2,2.1,-8.8,1.1,1.1,-14.9
O=C(Nc1nc2ccccc2[nH]1)c1ccccc1F,81.0*,6.7,2.8,0,0.2,95.4*
SMILES,CYP2C9 inhib,PostGolgi yeast,PostGolgi ctrl,CYP2C19 act,CYP2C9 act,CYP2C19 inh
O=C1C2C3C=CC(C2C(=O)N1C1CCCCC1)C1C(=O)N(C2CCCCC2)C(=O)C31 (stereo not given),23.3,-5.1,12.9,0.7,0.8,26.0
O=C(NC1CCCCC1)NC1CC2CCC(C1)N2Cc1nnnn1Cc1ccc2c(c1)OCO2 (stereo not given),5.6,6.7,13.7,0.8,0.9,19.8
Cn1c(SCc2ccc(Br)cc2)nnc1-c1cccs1,76.1*,-2.4,20.9,0,0.2,97.2*
CC1(C2CC2)NC(=O)NC1=O (stereo not given),-10.8,1.3,14.2,1,1.1,-3.3
CCc1ccc(OCC(=O)N2CCN=C2c2ccccc2)cc1,36.8,2.0,-2.5,0.7,0.6,33.3
Cc1ccc(NC(=O)c2cc(NC(=O)C3CC=CCC3C(=O)O)ccc2N2CCOCC2)cc1Cl (stereo not given),61.1*,9.2,-3.4,0.9,0.4,9.1
Cc1ccc2c(CC(=O)N3CCc4ccccc43)coc2c1,42.8,-15.7,4.9,0.2,0.6,78.8*
c1ccc2nc(N3CCOCC3)c(N3CCOCC3)nc2c1,16.0,20.4,-4.4,0.9,0.8,14.9
CC(C)C(=O)NC(=S)Nc1ccccc1C(F)(F)F,62.7*,2.0,12.0,0.3,0.4,72.9*
CCOC(=O)/C(C#N)=C1/C=CN(Cc2ccccc2)C=N1,57.3*,14.6,22.3,0.3,0.4,68.1*
CCOc1ccc(C(O)C(CN2CCOCC2)c2ccccc2)cc1 (stereo not given),1.3,13.2,37.3*,0.7,1,29.0
CCOC(=O)COc1ccc(S(=O)(=O)N2CCN(c3ccccc3F)CC2)cc1,81.0*,-4.0,12.8,0.3,0.2,68.0*
N#Cc1ccccc1Sc1ccccc1N,59.3*,-6.7,13.8,0.4,0.4,56.6*
Fc1cccc(Cl)c1CSc1nnnn1-c1ccc2c(c1)OCO2,38.3,17.0,10.2,0.1,0.6,92.0*
Fc1ccc(-c2ccnc(=S)[nH]2)cc1,43.4,-0.5,-1.8,0.7,0.6,25.1
Cc1c(/C=N/NC(=O)c2sc3ccccc3c2Cl)cnn1C,-3.5,-12.5,29.5,0.5,1,46.8
CCNC(=S)NNC(=O)c1cc(C2CC2)nc2ccccc12,50.9*,-13.6,2.2,1.1,0.5,-11.0
Cc1cc2c3c(c1)C1(C(=O)N3C(C)(C)CC2C)C(C#N)=C(N)Oc2cc(O)ccc21 (stereo not given),89.7*,-0.5,16.7,0.2,0.1,79.0*
CCOc1cc(S(=O)(=O)N2CCN(c3ccc(F)cc3)CC2)c(OCC)cc1-n1cnnn1,18.0,3.2,82.5*,1,0.8,-4.4
COc1ccc(CCNC2CC(=O)N(CCc3ccccc3)C2=O)cc1OC (stereo not given),15.8,.,.,0.4,0.8,60.2*
Cc1ccc(C2=[N+]([O-])C3(CCCCC/C3=N\NC(N)=S)N(O)C2(C)C)o1 (stereo not given),74.4*,3.7,-2.7,0.9,0.3,12.9
CC(C)Oc1ccc(OCCCN2CCCCCC2)cc1,6.0,27.1,19.8,1,0.9,-4.8
COCCn1c(SCC(=O)NCc2ccco2)nc2cccnc21,-7.5,7.6,7.4,0.5,1.1,53.5*
COC(=O)c1cc2ccsc2n1Cc1nc(-c2ccc(Cl)cc2)oc1C,89.1*,1.0,3.9,0.5,0.1,54.8*

# Screens: PubChem BioAssay, several laboratories
